tim10-1 inh = inhibits growth of tim10-1 mutant yeast; hit rate 2.2% among 330,000; inhibition, % at 20 µM; S. cerevisiae tim10-1 ts strain growth, BacTiter-Glo, 24 h;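 active means inhibition of at least 40%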;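 further: mutant grown at 25 °C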
V-ATPase pHluor = alters yeast V-ATPase proton transport. S. cerevisiae, pHLuorin cytosolic pH fluorescence. response, % at 10 µM. hit rate 0.37% among 350,000. AID 504577; in the data active means response mostly above about 7.3%, no sharp cut-off; inactive means mostly below about 5.4%; further: actives read high
NALP3 yeast inh = inhibitors of NALP3 inflammasome in yeast | Yeast reconstituted NLRP3/ASC/caspase-1, beta-gal luminescence, 24 h | inhibition, % at 10 µM | hit rate 0.39% among 330,000 | AID 2825;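 active means inhibition of 50% or more; inactive means inhibition below 50%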
tim23-1 inh = tim23-1 yeast growth inhibition; hit rate 1.3% among 330,000; inhibition, % at 20 µM; S. cerevisiae tim23-1 growth, BacTiter-Glo luminescence, 24 h;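 active means growth inhibition of the mutant yeast at or above 50%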;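 further: temperature-sensitive mutant grown at 25 °C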
TIM10 inh = inhibits growth of TIM10 yeast strain. S. cerevisiae TIM10 strain growth, BacTiter-Glo luminescence, 24 h. inhibition, % at 10 µM. hit rate 1.4% among 330,000;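 active means inhibition of 40% or more at the single tested concentration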;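 further: wild-type TIM10 isogenic control strain grown at permissive 25 °C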
NALP1 inh = NALP1 inhibition. inhibition, % at 10 µM. S. cerevisiae NALP1/ASC/caspase-1 growth, X-gal OD620, 72 h. hit rate 0.61% among 280,000. AID 2071; in the data active means inhibition mostly above about 24%, no sharp cut-off; inactive means mostly below about 32%
tim10 confirm = TIM10 yeast growth inhibition, confirmed. shares compounds with TIM10 inh. S. cerevisiae tim10 strain growth, BacTiter-Glo luminescence, 24 h. inhibition, % at 10 µM. hit rate 63% among 4,600. AID 463215;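 active means inhibition of yeast growth at or above a set limit in either of two replicates at 10 µM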; further: this counterscreen used the strain with wild-type TIM10
Of the large screens only hits and unclear results are named; the others gave an inactive call (follow-up assays come after a bar, where shown). Hits are enriched below; roughly 4.2% of the tested compounds scored in any of these assays.

COc1ccc(NC(=O)CN(c2ccc(C)cc2)S(=O)(=O)c2c(C)nn(C)c2C)cc1	none
Cc1ccc(/C=N/Nc2cccc3cccnc23)c(O)c1	none
COc1cccc(/C=N/NC(=O)c2c(-c3ccccc3)noc2C)c1O	none
Cc1ccc2c(c1)Cc1nc3ccccc3nc1-2	TIM10 inh 46 | tim10 confirm 51
O=C1c2ccccc2C(=O)N1CCC#Cc1ccc2cc(CCO)oc(=O)c2c1	none (no result: NALP1 inh)
Cc1ccc(N/N=C2\CS(=O)(=O)N(C)c3ccsc32)cc1	none
C=CCNC(=O)CSc1nnc(-c2ccccc2Cl)n1-c1c(C)n(C)n(-c2ccccc2)c1=O	none
Cc1nc(-c2ccccn2)nc(SCC(=O)c2ccc(F)cc2)c1Cl	TIM10 inh 41 (no result: NALP1 inh) | tim10 confirm 42
CCCN(CC(=O)Nc1ccccc1C)C(=O)Cc1coc2cc(C)ccc12	none
COc1ccc(S(=O)(=O)n2nc(OC(=O)c3ccncc3)cc2N)cc1	none
CN1CCN(c2oc(-c3ccccc3)nc2S(=O)(=O)c2ccc(Br)cc2)CC1	none
Cc1cccc(NC(=S)N/N=C/c2cccn2Cc2ccc(F)cc2)c1	TIM10 inh 52.6 | tim10 confirm 49.1
CC(NC(=O)c1cc(-c2ccncc2)nc2ccc(Br)cc12)C1CCCO1 (stereo not drawn)	none
COc1ccc(-c2[nH]ncc2Oc2ccccc2OC)c(O)c1	TIM10 inh 52.3 | tim10 confirm inactive
c1ccc(-c2nnc3sc(CN4CCc5ccccc54)cn23)cc1	TIM10 inh 42 | tim10 confirm inactive
O=C(Nc1cccc(F)c1)c1cc(S(=O)(=O)NCCC2=CCCCC2)ccc1F	TIM10 inh 42 | tim10 confirm inactive
COc1ccc(C(=O)N2CCOC2CNC(=O)C(=O)NCc2ccco2)cc1 (stereo not drawn)	none
O=C1/C(=C\c2ccc(O)c(O)c2)SC(=S)N1Cc1ccccc1	TIM10 inh 50 | tim10 confirm 56
COc1ccc(C(=O)CSc2nc(-c3ccccn3)nc(C)c2Cl)cc1	none (no result: NALP1 inh)
Cc1cc2occ(CC(=O)NC3=NCCS3)c2cc1C(C)C	TIM10 inh 40.1 | tim10 confirm 36.7
O=C(Nc1ccc2c(c1)nc1n2CCSC1)c1ccco1	TIM10 inh 60.0 | tim10 confirm 52.9
CCCc1c(C(=O)N/N=C(/C)c2ccncc2)nnn1-c1nonc1N	none
Cc1ccsc1CN(C)C(=O)CN1C(=O)NC2(CCCc3ccccc32)C1=O (stereo not drawn)	TIM10 inh 96 (no result: NALP1 inh) | tim10 confirm inactive
C/C(=C/CCC(C)(O)C1CC[C@@]2(C)[C@@H]3CC=C4[C@@H](CC[C@H](O[C@H]5O[C@@H](CO)[C@H](O)[C@@H](O)[C@@H]5O)C4(C)C)[C@]3(C)C(=O)C[C@]12C)CO[C@@H]1O[C@H](CO)[C@@H](O)[C@H](O)[C@H]1O (stereo partly drawn)	none (no result: NALP1 inh)
COc1ccc(O)c(CNn2c(-c3ccc(Br)cc3)nc3ccccc3c2=O)c1	none (no result: V-ATPase pHluor)
CCOC(=O)c1c(C)[nH]c(C(=O)COC(=O)CNS(=O)(=O)c2ccc(C)cc2)c1C	TIM10 inh 71 (no result: NALP1 inh) | tim10 confirm inactive
Cc1ccc(-c2csc3ncnc(N4CCN(C(=O)c5ccccc5)CC4)c23)cc1	none
c1ccc2[nH]c(NC3=NCCC3)nc2c1	TIM10 inh 40.7 | tim10 confirm inactive
COc1ccc(CCNc2oc(COc3ccc(F)cc3)nc2C#N)cc1	TIM10 inh 43 | tim10 confirm 36
CCCn1c(N)c(N(CCOC)C(=O)c2ccc(S(=O)(=O)N3CCOCC3)cc2)c(=O)[nH]c1=O	none (no result: tim10-1 inh, NALP3 yeast inh, tim23-1 inh, TIM10 inh, NALP1 inh)
COc1ccc(NC(=O)c2ccc(NC(=O)c3nc4nc(C)cc(C)n4n3)cc2)cc1	TIM10 inh 42 (no result: NALP1 inh) | tim10 confirm inactive
CN(Cc1c(F)cccc1Cl)C(=O)c1cnc2ccccc2n1	none
CN(C(=S)Nc1ccc(SC(F)F)cc1)C(c1ccccc1)c1ccccc1	TIM10 inh 42 | tim10 confirm 40
CC(C)Cn1c(-c2cccs2)nc2nc3ccccc3nc21	none
CCCCCOCC1CC(C/C(C)=N/NC(N)=S)C(=O)O1 (stereo not drawn)	none
Cc1cccc(-n2ncc3c2CCCC3NC(=O)CCN2Cc3ccccc3C2=O)c1C (stereo not drawn)	none
O=c1oc(CCO)cc2ccc(Br)cc12	none (no result: NALP1 inh)
O=C(COC(=O)CN1C(=O)C(=O)c2ccccc21)OCN1C(=O)c2ccccc2C1=O	TIM10 inh 48 | tim10 confirm inactive
Cc1ccc(C)c(OCCC(=O)N2CCN(S(=O)(=O)c3ccc([N+](=O)[O-])cc3)CC2)c1	TIM10 inh 53 (no result: NALP1 inh) | tim10 confirm inactive
Cc1ccc(/C=C/C(=O)c2cc(Br)ccc2OC(=O)c2ccco2)cc1	TIM10 inh 47 | tim10 confirm 44
COC(=O)C1=C(C)N(c2ccc(C)c(C)c2)/C(=C/c2ccco2)C1=O	TIM10 inh 48 | tim10 confirm 47
CCC(C)(C)C1CCC(=NNC(=S)Nc2cccnc2)CC1 (stereo not drawn)	TIM10 inh 41 | tim10 confirm 45
CCCCC(=O)OCc1c(-c2cccc(OC)c2)ncc2ccccc12	none (no result: NALP1 inh)
Cc1cccc(C)c1OCC(=O)Nn1c(COc2ccccc2)nc2ccccc2c1=O	none
COC(=O)c1cccc(NC(=S)Nc2ccc(Cl)c(Cl)c2)c1	TIM10 inh 57 | tim10 confirm 34
Cc1ccc2c(c1)C(c1ccccc1)N(C(=O)c1cccc([N+](=O)[O-])c1)CC(=O)N2 (stereo not drawn)	none
O=C(CC12CC3CC(CC(C3)C1)C2)N/N=C\c1ccc[nH]1	TIM10 inh 46.2 | tim10 confirm 34.4
CC(C)c1ccc(NC(=O)Cc2cn(C)c3ccccc23)cc1	TIM10 inh 47 | tim10 confirm 32
CCc1ccc(S(=O)(=O)N2CCN(c3ncccn3)CC2)cc1	none
CCN(CC)C(=O)[C@H]1C[C@H](CC(=O)NCCN2CCOCC2)C(=O)N2CCc3c([nH]c4cc(CCC(=O)N(C)C)ccc34)[C@]12C	none (no result: NALP3 yeast inh, NALP1 inh)
COc1ccccc1NC(=S)N1CCN(c2ncccn2)CC1	TIM10 inh 95 | tim10 confirm inactive
COc1ccc(OC)c(CNS(=O)(=O)c2cc(CN3C(=O)c4cccnc4C3=O)ccc2OC)c1	none
COC(=O)Cc1c(C)c2cc(Cl)c(OC(=O)c3ccco3)cc2oc1=O	TIM10 inh 54.3 | tim10 confirm 40.5
O=C(Cn1c2ccc(F)cc2c2nc3n(c(=O)c21)CCS3)Nc1ccc(Cl)cc1F	TIM10 inh 41 | tim10 confirm 34
COc1ccc2cc3cc(C(=O)NCCCN4CCC(C)CC4)oc3nc2c1	TIM10 inh 77.1 | tim10 confirm 68.2
CCc1ccccc1NC(=S)N(Cc1ccco1)C(C)c1cccs1 (stereo not drawn)	TIM10 inh 80.9 | tim10 confirm inactive
O=C(C1CCN(c2ncnc3c2nc2n3CCCCC2)CC1)N1CCN(c2ccccc2F)CC1	none
Cc1ccc2c(c1)[C@H]1OCC[C@H]1[C@@H](c1ccncc1)N2	none
COc1ccc(OC)c(/C=C/C(=O)OCC(=O)NCc2cccs2)c1	TIM10 inh 41 (no result: NALP1 inh) | tim10 confirm inactive
CC1(C)CC(NC(=O)c2ccccn2)CC(C)(C)N1O	none
O=C(CNc1ccc2ccccc2c1)N/N=C/c1ccc(OC(=O)/C=C/c2ccco2)cc1	TIM10 inh 40.5 | tim10 confirm 36.5
O=C(N/N=C/c1sc2ccccc2c1O)c1ccccc1	TIM10 inh 40.3 | tim10 confirm inactive

From PubChem BioAssay
